From PubChem BioAssay
A number with no mark means an inactive call. For some of these results: Results with a measured potency or affinity are listed apart. Activity calls are given as the source filed them.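 The calls were made as follows, unless noted: active = thallium flux through the channel raised or lowered by more than 3 SD from vehicle-only wells, actives on both sides; inactive = the rest.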

Key:
[1] = test system: F380Y; experiment: modulators of BK channel variants, profiling panel, selectivity assay, cell-based, U2OS BacMam, thallium flux, beta subunits (AID 1259406); conditions: at 30 µM;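 also: initial slope of Thallos dye fluorescence rise after thallium is added; log ratio against the mean of 0.3% DMSO vehicle wells on the same plate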
[2] = test system: F380Y/beta1; experiment: as above; conditions: at 30 µM
[3] = test system: F380Y/beta2Delta; experiment: as above; conditions: at 30 µM
[4] = test system: F380Y/beta4; experiment: as above; conditions: at 30 µM
[5] = target: Calcium-activated potassium channel subunit alpha-1 (Homo sapiens) + Leucine-rich repeat-containing protein 26 (Homo sapiens) (UniProt Q12791+Q2I0M4); experiment: as above; conditions: F380Y/Slo1WT/gamma1, at 30 µM
[6] = test system: R275C; experiment: as above; conditions: at 30 µM
[7] = test system: R275C/beta1; experiment: as above; conditions: at 30 µM
[8] = test system: R275C/beta2Delta; experiment: as above; conditions: at 30 µM
[9] = test system: R275C/beta4; experiment: as above; conditions: at 30 µM
[10] = test system: R275C/Slo1WT/beta2; experiment: as above; conditions: at 30 µM
[11] = antimalarial activity against Dd2 strain (AID 2302;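 active = growth inhibition above 50% at the single 2 µM test dose, taken to imply half-maximal potency below 2 µM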;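 also: 0% = DMSO untreated growth and 100% = chloroquine plus artemisinin killed control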); conditions: P. falciparum Dd2 in RBCs, LDH growth readout, 72 h; at 2 µM; stronger effect = higher value
[12] = HepG2 cytotoxicity, primary screen, cytotoxicity control for P. falciparum antimalarial project, cell-based, ATP luminescence (AID 2303;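 active = inhibition above 50%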;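 also: 0% = DMSO wells and 100% = digitonin-killed cells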); conditions: HepG2 viability, 24-48 h, at 10 µM, stronger effect = higher value
[13] = target: L-lactate dehydrogenase (Plasmodium falciparum (isolate CDC / Honduras)) (UniProt Q27743); experiment: PfLDH activity inhibition – cell lysate, 3D7 strain, counter-screen for P. falciparum growth inhibition project (AID 2304; call rule not given here;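 also: 0% = vehicle and 100% = reference inhibitor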); conditions: P. falciparum 3D7 crude extract, LDH APAD/NBT absorbance; at 2 µM; stronger effect = higher value
[14] = inhibition of 3D7 malaria parasite growth – strain 3D7 (AID 2306; call rule not given here;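 also: 0% = DMSO wells and 100% = chloroquine plus artemisinin control wells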); conditions: P. falciparum 3D7 erythrocytic growth, LDH absorbance, 72 h; at 2 µM; stronger effect = higher value
[15] = target: Protein kinase 7 (PK7), Plasmodium falciparum 3D7 (PF3D7_0213400) (UniProt Q7YTF7); experiment: inhibition of Plasmodium PK7 catalytic activity – biochemical, TCAMS antimalarial set, Kinase-Glo luminescence (AID 1159587; call rule not given here); conditions: recombinant PfPK7, Kinase-Glo ATP depletion luminescence
[16] = target: Calcium-dependent protein kinase 4 (Plasmodium falciparum (isolate 3D7)) (UniProt Q8IBS5); experiment: PfCDPK4 kinase inhibitors, biochemical, TCAMS library (AID 1159588; cut-off not given, nearly all actives have IC50 up to about 0.91 µM); conditions: recombinant PfCDPK4, Kinase-Glo ATP depletion luminescence
Calcium-dependent protein kinase 4 (Plasmodium falciparum (isolate 3D7)), sequence (Q8IBS5 whole entry, looked up): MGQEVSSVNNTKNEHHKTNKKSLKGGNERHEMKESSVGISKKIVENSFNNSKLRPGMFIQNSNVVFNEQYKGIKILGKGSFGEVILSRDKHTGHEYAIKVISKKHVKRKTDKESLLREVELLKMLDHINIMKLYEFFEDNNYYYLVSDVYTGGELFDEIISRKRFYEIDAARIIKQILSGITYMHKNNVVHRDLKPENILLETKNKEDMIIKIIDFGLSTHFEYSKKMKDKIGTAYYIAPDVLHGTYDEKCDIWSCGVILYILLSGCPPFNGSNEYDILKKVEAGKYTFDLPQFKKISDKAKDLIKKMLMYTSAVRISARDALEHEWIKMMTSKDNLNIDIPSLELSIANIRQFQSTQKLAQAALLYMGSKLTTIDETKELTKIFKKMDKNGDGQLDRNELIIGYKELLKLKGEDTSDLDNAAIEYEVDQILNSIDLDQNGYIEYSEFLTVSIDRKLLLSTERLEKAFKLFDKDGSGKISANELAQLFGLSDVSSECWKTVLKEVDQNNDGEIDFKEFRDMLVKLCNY

Calcium-activated potassium channel subunit alpha-1 (Homo sapiens) + Leucine-rich repeat-containing protein 26 (Homo sapiens), sequence (Q2I0M4 whole entry, looked up, one chain of several): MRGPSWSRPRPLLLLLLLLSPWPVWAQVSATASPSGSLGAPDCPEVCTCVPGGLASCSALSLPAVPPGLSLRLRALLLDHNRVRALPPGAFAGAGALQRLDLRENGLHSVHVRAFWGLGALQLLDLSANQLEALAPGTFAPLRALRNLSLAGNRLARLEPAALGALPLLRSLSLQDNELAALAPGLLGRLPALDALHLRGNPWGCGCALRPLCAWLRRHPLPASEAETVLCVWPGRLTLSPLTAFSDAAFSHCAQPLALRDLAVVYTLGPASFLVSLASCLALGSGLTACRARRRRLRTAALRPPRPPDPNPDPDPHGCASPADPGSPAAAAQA
L-lactate dehydrogenase (Plasmodium falciparum (isolate CDC / Honduras)), sequence (Q27743 whole entry, looked up): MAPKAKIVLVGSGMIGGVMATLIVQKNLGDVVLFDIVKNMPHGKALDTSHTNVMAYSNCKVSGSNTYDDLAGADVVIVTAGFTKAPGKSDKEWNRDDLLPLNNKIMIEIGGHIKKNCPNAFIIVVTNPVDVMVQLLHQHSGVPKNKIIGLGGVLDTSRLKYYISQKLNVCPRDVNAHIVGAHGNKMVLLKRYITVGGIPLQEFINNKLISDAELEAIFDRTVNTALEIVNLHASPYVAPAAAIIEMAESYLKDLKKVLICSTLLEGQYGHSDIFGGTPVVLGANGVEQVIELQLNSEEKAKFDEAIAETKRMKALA
Protein kinase 7 (PK7), Plasmodium falciparum 3D7 (PF3D7_0213400), sequence (Q7YTF7 1-343): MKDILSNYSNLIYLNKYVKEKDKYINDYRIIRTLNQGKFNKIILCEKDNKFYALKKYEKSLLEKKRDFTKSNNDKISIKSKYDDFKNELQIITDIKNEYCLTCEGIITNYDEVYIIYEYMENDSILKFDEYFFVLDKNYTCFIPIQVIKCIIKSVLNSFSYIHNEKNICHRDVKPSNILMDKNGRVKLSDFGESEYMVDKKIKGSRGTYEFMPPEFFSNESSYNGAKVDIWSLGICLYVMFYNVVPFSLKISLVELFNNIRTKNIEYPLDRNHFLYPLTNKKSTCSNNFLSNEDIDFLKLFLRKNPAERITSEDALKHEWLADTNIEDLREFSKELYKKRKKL

| SMILES | log fold change Tl+ flux [1] | log fold change Tl+ flux [2] | log fold change Tl+ flux [3] | log fold change Tl+ flux [4] | log fold change Tl+ flux [5] | log fold change Tl+ flux [6] | log fold change Tl+ flux [7] | log fold change Tl+ flux [8] | log fold change Tl+ flux [9] | log fold change Tl+ flux [10] | growth inhibition [11] | inhibition [12] | inhibition [13] [%] | growth inhibition [14] | outcome [15] | outcome [16] |
| --- | --- | --- | --- | --- | --- | --- | --- | --- | --- | --- | --- | --- | --- | --- | --- | --- |
| Cc1cc(Sc2nnc(N=CN(C)C)s2)c2ccccc2n1 | 0.0126 | 0.0257 | -0.0453 | -0.0187 | 0.011 | 0.0403 | 0.0231 | 0.0658 | 0.0604 | 0.0405 | – | – | – | – | – | – |
| Cc1onc(-c2ccccc2)c1N1C(=O)CCN(C(C)C)C1=O | -0.0312 | -0.00917 | -0.0373 | -0.00603 | -0.0319 | -0.0915 (active) | 0.0435 | -0.0125 | -0.0122 | 0.000512 | – | – | – | – | – | – |
| COc1cc(NC(=S)Nc2cccc(C)n2)c(OC)cc1Cl | 0.00134 | -0.00183 | 0.043 | 0.0519 | -0.00641 | 0.00398 | -0.033 | 0.0321 | -0.0698 | -0.00284 | – | – | – | – | – | – |
| O=c1[nH]ccc2nc(N[C@@H]3CCCNC3)nc(Nc3ccc(S(=O)(=O)N4CCOCC4)cc3)c12 | – | – | – | – | – | – | – | – | – | – | 99% (active) | 13% | 0 | 96% (active) | inactive | inactive |
| CSc1nc(N)nc(-c2cccs2)n1 | 0.02 | 0.0489 | 0.0165 | 0.0265 | 0.0393 | -0.0182 | 0.00143 | 0.042 | 0.0144 | 0.0475 | – | – | – | – | – | – |
| NNC(=O)Cc1csc2nc(-c3ccccc3)nn12 | 0.0124 | 0.00927 | 0.017 | 0.00133 | -0.0179 | 0.0143 | 0.0323 | 0.0113 | 0.0106 | 0.0322 | – | – | – | – | – | – |
| CSc1nc(C=Nc2cccc(Cl)c2)c(O)n1Cc1cccc(Cl)c1 | -0.00291 | 0.208 (active) | 0.0623 | -0.0889 | 0.0392 | -0.03 | 0.102 | 0.137 (active) | 0.11 (active) | -0.0459 | – | – | – | – | – | – |
| O=C(Nc1cccc(-c2nn3ccccc3c2-c2ccnc(Nc3ccc(NCCCN4CCOCC4)c(F)c3)n2)c1)c1c(F)cccc1F | – | – | – | – | – | – | – | – | – | – | 97% (active) | 86% (active) | 0 | 100% (active) | inactive | – |
| FC(F)(F)c1ccc(-c2csc(C3(c4ccc(Cl)cc4Cl)CC3)n2)cc1 | -0.0289 | 0.000911 | 0.0443 | -0.0216 | 0.0176 | -0.00802 | 0.0119 | -0.00666 | 0.0455 | -0.0337 | – | – | – | – | – | – |
| CC(=O)N(C(C)=O)c1ccc2c3c(cccc13)CC2 | 0.051 | -0.00187 | -0.0119 | -0.0487 | -0.0226 | 0.0133 | 0.0421 | -0.00855 | 0.0484 | 0.0138 | – | – | – | – | – | – |
| CCOC(=O)C(C)Oc1ccc(NS(=O)(=O)c2cc(OC)ccc2OC)cc1Cl (stereo unspecified) | -0.0459 | -0.0343 | -0.0957 | -0.104 (active) | -0.0848 | -0.0618 | 0.0118 | -0.0738 | -0.0156 | -0.0391 | – | – | – | – | – | – |
| CC(c1cccc(Nc2nccc(-c3c(-c4cccc(NC(=O)c5c(F)cccc5F)c4)nn4ncccc34)n2)c1)S(C)(=O)=O (stereo unspecified) | – | – | – | – | – | – | – | – | – | – | 98% (active) | 79% (active) | 4 | 98% (active) | inactive | – |
| CNC(=O)c1ccccc1Nc1nc(Nc2ccc(CCN3CCN(C)CC3)cc2)ncc1Cl | – | – | – | – | – | – | – | – | – | – | 98% (active) | 76% (active) | 5 | 97% (active) | inactive | – |
| CS(=O)(=O)NNc1c(Cl)cc(Cl)cc1Cl | 0.00053 | -0.000501 | -0.00312 | 0.0402 | 0.016 | 0.0374 | -0.0143 | 0.00102 | 0.0275 | 0.0607 | – | – | – | – | – | – |
